Data on five molecules can be found in PubChem BioAssay.

The nature of assay [1]: yeast TOR pathway RPL19A-GFP modulators, primary screen, cell-based, S. cerevisiae, multiplex flow cytometry (AID 1862; in the data active = percent of DMSO control GFP below about 86%;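 note: lower values mimic rapamycin by blocking the RPL19A rise seen in DMSO cells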). As to conditions: S. cerevisiae RPL19A-GFP strain, flow cytometry fluorescence, 3 h; at 10 µM; stronger effect = lower value. For orientation: A flow cytometer gives signals particle by particle.
Assay [2] in a line: modulators of MEP2-GFP levels in yeast, primary screen, S. cerevisiae, multiplex flow cytometry (AID 1867;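 active = GFP response, as percent of the DMSO control, above the screen-wide mean plus 3 SD, about 139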;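 note: median GFP channel fluorescence of barcode-gated MEP2-GFP cells measured by flow cytometry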). As to conditions: S. cerevisiae MEP2-GFP strain, 3 h, at 10 µM, stronger effect = higher value, 100% means same as DMSO wells.
Assay [3] is described as follows: modulators of CIT2-GFP expression in yeast, primary screen, S. cerevisiae, GFP fusion, multiplex flow cytometry (AID 1870;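 active = percent response above a set limit, the screen-wide mean plus 3 SD, cut at about 130% in these data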;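 note: barcoded CIT2-GFP strain pooled with four other GFP strains with rapamycin as positive control; median GFP fluorescence per well over plate mean of DMSO wells so 100% = DMSO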). As to conditions: 3 h, at 10 µM, stronger effect = higher value.
Assay [4] can be described thus: modulators of LAP4-GFP expression in yeast, primary screen, S. cerevisiae, multiplex flow cytometry (AID 1873;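 active = GFP signal, as percent of the solvent control, above the screen mean plus 3 SD, about 149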). As to conditions: 3 h, at 10 µM, stronger effect = higher value.
The nature of assay [5]: modulators of AGP1-GFP expression in yeast TOR pathway, primary screen, cell-based, multiplex flow cytometry, S. cerevisiae (AID 1887;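 active = GFP signal above the screen-wide mean plus 3 SD, that is over about 124.5% of the solvent control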;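 note: AGP1-GFP fusion strain of S. cerevisiae within a five-strain barcoded multiplex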). To be noted: 3 h, at 10 µM, stronger effect = higher value.
Assay [6] can be described thus: inhibitors of CD8+ T cell-vesicle binding, pilot screen, LFA-1/ICAM-1 modulator project, MLPCN validation set, flow cytometry (AID 2523;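 active = response below a set limit, under 55% cells CD8-positive and vesicle-bound, and CD8 cells' 90th-percentile brightness under 279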;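 for vesicle binding response: mean PE anti-B7-1 fluorescence of CD8+ cells relative to row control; 100% = QL9-loaded vesicles with DMSO vehicle in the same plate row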). As to conditions: 2C mouse CD8+ T cells, at 7 µM, stronger effect = lower value; double positive events: measured here: CD8+/vesicle+ event percentage.
The target of assay [7] is Integrin beta-1 (Homo sapiens) + Integrin alpha-4 (Homo sapiens) (UniProt P13612+P05556). The assay can be described thus: inhibition of HUTS-21 binding to VLA-4, pilot screen, VLA-4 allosteric modulator project, U937 cells, HUTS-21 mAb, flow cytometry, validation set (AID 2674;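 active = inhibition above 50%, about 3 SD of the validation set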;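 note: antibody binding induced by the VLA-4 ligand LDV present at three times its Kd; 0% = LDV ligand with antibody and no compound and 100% = antibody without LDV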). To be noted: HUTS-21 LIBS mAb binding, at 6.7 µM, stronger effect = higher value, binding induced by LDV ligand.
Integrin beta-1 (Homo sapiens) + Integrin alpha-4 (Homo sapiens), sequence (P05556 whole entry, looked up): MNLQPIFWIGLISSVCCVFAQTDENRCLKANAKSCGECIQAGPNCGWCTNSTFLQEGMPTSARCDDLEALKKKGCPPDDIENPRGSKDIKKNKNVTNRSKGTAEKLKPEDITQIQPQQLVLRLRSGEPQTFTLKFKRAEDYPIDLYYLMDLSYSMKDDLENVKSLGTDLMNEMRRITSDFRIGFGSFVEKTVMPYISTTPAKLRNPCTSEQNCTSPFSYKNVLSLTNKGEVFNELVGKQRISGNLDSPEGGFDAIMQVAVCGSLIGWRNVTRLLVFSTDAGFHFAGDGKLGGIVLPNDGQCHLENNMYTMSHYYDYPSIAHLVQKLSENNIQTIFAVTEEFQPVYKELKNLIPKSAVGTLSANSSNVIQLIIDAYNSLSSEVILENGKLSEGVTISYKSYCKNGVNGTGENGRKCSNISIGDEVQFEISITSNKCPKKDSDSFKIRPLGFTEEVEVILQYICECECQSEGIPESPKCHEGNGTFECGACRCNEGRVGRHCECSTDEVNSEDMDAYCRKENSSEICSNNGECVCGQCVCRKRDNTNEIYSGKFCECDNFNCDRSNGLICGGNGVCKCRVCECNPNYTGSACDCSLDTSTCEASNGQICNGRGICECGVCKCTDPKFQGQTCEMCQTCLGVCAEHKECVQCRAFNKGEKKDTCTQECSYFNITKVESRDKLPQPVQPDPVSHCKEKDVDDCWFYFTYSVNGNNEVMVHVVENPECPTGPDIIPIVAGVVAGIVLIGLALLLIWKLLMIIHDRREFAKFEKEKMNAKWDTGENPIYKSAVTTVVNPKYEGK
Integrin beta-1 (Homo sapiens) + Integrin alpha-4 (Homo sapiens), sequence (P13612 whole entry, looked up): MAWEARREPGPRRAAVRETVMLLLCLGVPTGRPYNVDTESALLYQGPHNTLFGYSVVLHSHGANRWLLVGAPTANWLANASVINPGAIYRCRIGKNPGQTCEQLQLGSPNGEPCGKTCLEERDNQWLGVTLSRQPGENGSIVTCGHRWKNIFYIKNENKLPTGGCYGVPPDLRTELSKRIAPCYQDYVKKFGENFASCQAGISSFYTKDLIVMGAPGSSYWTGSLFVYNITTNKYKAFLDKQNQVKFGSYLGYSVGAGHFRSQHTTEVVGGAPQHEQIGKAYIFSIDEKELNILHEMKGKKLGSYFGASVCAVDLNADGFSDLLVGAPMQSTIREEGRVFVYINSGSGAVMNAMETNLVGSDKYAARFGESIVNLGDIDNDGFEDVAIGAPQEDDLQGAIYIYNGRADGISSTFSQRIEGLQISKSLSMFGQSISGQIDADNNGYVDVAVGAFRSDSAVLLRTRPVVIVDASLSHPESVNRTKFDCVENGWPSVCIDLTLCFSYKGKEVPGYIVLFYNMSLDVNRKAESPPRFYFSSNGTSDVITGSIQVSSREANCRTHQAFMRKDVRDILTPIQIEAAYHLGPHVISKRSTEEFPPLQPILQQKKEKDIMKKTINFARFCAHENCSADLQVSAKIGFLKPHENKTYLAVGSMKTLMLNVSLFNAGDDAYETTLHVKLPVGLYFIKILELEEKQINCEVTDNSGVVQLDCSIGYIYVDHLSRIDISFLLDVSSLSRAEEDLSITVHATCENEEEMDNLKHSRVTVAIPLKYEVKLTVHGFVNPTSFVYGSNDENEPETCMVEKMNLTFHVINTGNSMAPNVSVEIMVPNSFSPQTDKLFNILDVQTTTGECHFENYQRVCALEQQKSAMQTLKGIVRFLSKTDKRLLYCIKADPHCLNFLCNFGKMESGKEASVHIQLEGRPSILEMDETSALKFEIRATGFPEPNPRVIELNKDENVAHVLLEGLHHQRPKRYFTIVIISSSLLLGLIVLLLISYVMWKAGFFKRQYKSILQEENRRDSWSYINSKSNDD

The nature of assay [8]: superoxide lowering in aged yeast cells, pilot screen, validation compound set (AID 2706;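 active = superoxide response below 65% of plate, a cut near 3 SD across the whole screen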;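 note: yeast exposed to compound for one week at 30 degrees C before staining; 100% = mean of all compound wells on the same plate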). To be noted: S. cerevisiae aging, superoxide DHE fluorescence; at 10 µM; stronger effect = lower value.
Assay [9] deals with Beta-adrenergic receptor kinase 1 (Homo sapiens) (UniProt P25098). In words: GRK2 binders displacing RNA aptamer, biochemical, validation, human GRK2, bead flow cytometry (AID 488806;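 active = aptamer binding inhibition above 30%, about 3 SD of noise from non-fluorescent compounds; inactive = inhibition at or below 30%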). To be noted: bead-bound GRK2, FAM-aptamer displacement, at 10 µM, stronger effect = higher value.
Beta-adrenergic receptor kinase 1 (Homo sapiens), sequence (P25098 whole entry, looked up): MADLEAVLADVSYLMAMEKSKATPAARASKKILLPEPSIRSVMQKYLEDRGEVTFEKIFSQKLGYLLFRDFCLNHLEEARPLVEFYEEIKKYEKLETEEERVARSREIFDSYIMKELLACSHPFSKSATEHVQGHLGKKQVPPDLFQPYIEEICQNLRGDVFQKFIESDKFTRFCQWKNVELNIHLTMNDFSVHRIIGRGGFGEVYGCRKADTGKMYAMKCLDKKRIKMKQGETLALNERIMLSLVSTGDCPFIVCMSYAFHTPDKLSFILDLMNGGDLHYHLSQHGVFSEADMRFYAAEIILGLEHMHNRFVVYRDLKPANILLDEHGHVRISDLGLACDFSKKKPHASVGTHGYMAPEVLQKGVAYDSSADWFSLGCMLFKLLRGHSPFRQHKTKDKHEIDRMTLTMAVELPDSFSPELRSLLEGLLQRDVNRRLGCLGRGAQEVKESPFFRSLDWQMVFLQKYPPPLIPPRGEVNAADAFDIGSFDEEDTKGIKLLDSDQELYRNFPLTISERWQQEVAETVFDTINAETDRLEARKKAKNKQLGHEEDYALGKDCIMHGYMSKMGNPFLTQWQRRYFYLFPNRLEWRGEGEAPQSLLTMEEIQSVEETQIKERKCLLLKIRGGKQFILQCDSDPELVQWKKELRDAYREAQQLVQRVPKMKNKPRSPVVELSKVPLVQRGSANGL
The target of assay [10] is Beta-2 adrenergic receptor (Homo sapiens) (UniProt P07550). In words: beta2AR agonists driving receptor internalization, pilot screen, cell-based, FAP fluorogen, flow cytometry, validation set (AID 504459;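 active = percent response above 42, roughly 3 SD of non-fluorescent test compounds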;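 note: agonist-driven loss of surface beta2AR via internalization measured by FAP dye flow cytometry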). As to conditions: Am2.2-beta2AR cells, FAP surface receptor flow cytometry; at 10 µM; stronger effect = higher value.
Beta-2 adrenergic receptor (Homo sapiens), sequence (P07550 whole entry, looked up): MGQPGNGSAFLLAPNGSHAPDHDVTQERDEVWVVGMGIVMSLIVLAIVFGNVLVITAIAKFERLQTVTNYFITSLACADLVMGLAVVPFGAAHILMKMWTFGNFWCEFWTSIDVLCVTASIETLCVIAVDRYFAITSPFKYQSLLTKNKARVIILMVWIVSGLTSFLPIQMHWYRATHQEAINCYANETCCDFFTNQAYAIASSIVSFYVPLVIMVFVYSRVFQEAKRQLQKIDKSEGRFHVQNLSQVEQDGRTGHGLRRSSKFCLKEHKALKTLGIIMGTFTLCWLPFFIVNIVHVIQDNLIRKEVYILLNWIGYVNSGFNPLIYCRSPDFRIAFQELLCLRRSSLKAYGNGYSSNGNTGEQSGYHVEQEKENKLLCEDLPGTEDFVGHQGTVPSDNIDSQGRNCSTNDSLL
In assay [11] the target is AP-2 complex subunit beta (Homo sapiens) (UniProt P63010). In words: inhibitors of arrestin peptide binding to AP2, pilot screen, biochemical, validation set, GST-AP2 beads, flow cytometry (AID 504541).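 Note: AP2 carries R879A mutation and is captured from E. coli lysate; bead-bound FITC arrestin peptide fluorescence measuring arrestin peptide binding to AP2; 0% = DMSO wells and 100% = excess unlabeled arrestin peptide control.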 To be noted: FITC arrestin peptide, at 10 µM, stronger effect = higher value, AP2 beta2 appendage fragment, R879A mutant.
AP-2 complex subunit beta (Homo sapiens), sequence (P63010 whole entry, looked up, the tested form may be a part, one chain of several): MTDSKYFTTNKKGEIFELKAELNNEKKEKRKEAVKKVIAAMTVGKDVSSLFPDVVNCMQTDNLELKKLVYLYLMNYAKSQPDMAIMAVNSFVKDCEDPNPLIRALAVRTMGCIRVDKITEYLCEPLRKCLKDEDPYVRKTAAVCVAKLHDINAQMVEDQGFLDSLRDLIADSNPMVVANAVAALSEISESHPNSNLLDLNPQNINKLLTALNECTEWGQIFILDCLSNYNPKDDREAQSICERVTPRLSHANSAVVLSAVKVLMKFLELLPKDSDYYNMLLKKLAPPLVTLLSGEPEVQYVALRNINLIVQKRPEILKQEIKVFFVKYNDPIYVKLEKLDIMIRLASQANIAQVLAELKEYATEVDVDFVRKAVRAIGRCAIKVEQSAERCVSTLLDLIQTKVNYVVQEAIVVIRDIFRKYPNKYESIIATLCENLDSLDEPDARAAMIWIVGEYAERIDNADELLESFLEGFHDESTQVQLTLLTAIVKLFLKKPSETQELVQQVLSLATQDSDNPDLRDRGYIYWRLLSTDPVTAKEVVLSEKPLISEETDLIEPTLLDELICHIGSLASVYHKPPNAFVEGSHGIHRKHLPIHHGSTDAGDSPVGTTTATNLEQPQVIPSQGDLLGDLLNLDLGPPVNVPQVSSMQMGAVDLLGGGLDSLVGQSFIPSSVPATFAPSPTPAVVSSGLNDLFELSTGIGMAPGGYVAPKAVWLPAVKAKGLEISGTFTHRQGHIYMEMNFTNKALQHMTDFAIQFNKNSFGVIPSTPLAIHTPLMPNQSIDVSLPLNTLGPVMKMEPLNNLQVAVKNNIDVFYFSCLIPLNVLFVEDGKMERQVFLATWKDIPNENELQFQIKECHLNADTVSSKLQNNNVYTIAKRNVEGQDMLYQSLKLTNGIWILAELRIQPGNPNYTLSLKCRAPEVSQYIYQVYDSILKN
A short description of assay [12]: yeast V-ATPase proton transport modulators, S. cerevisiae, pHLuorin, HTS validation (AID 504600; in the data active = response above about 15%;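 note: plate controls were DMSO for no effect and reference compound for full effect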). As to conditions: S. cerevisiae pHLuorin cytosolic pH, at 10 µM, stronger effect = higher value.
Assay [13] relates to anti-desmoglein-3 scFv antibody binding to human DSG3. The assay can be described thus: inhibitors of anti-DSG3 scFv binding to DSG3, pilot screen, biochemical, validation compound set, bead-based, flow cytometry (AID 588368;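 active = binding below the plate cutoff, the plate median minus 3 SD, with a reading above zero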;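 note: signal is the median channel fluorescence of bead-bound GFP antibody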). To be noted: Protein G beads, DSG3-Fc, scFv-GFP binding, at 10 µM, stronger effect = lower value.
The nature of assay [14]: inhibitors of fungal efflux pumps CDR1, CDR2, MDR1, pilot screen, validation compound set, multiplex, phenotypic (AID 588506;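 active = efflux inhibition above 0.42, the validation set average plus 4 SD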;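 note: Nile Red retained in cells so higher fluorescence means more efflux inhibition; 0 = negative control wells and 1 = enniatin B 25 µM full block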). As to conditions: S. cerevisiae pump-expressing triplex, Nile Red efflux flow cytometry; at 10 µM; stronger effect = higher value; the pumps come from Candida albicans.
Assay [15] concerns the target ATP-binding cassette sub-family B member 6 (Homo sapiens) (UniProt Q9NP58). In words: ABCB6 transporter inhibitors, pilot screen, K562-ABCB6 cells, flow cytometry, validation set (AID 588550;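 active = inhibition above the screen-wide mean plus 3 SD, about 51%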;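 note: 0% = DMSO wells and 100% = benzethonium chloride 70 µM positive control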). To be noted: K562-ABCB6 porphyrin accumulation, 1 h, at 10 µM, stronger effect = higher value.
Assay [16] is described as follows: promoters of myeloid differentiation in arrested cells, primary screen, cell-based, GFP/MAC1 double positive, flow cytometry, validation set (AID 588685;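 active = differentiation response of at least 50%, scaled between solvent and reference control, from cells with both markers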;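 note: compound exposure lasts four days before antibody staining and flow analysis; 0% = DMSO wells and 100% = 5 µM fulvestrant positive control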). To be noted: ER-HoxA9 marrow cells, stronger effect = higher value, normalized: vehicle 0, fulvestrant 100.

A word on the inhibition: it is the drop in the measured response relative to a control, in per cent.

Molecules are shown by their SMILES. Results filed as inconclusive are left out. Active and inactive are the calls of the source.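 Rule for the calls, unless noted: active = inhibition above 54%, about 3 SD of non-fluorescent compounds; inactive = the rest.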

ATP-binding cassette sub-family B member 6 (Homo sapiens), sequence (Q9NP58 whole entry, looked up): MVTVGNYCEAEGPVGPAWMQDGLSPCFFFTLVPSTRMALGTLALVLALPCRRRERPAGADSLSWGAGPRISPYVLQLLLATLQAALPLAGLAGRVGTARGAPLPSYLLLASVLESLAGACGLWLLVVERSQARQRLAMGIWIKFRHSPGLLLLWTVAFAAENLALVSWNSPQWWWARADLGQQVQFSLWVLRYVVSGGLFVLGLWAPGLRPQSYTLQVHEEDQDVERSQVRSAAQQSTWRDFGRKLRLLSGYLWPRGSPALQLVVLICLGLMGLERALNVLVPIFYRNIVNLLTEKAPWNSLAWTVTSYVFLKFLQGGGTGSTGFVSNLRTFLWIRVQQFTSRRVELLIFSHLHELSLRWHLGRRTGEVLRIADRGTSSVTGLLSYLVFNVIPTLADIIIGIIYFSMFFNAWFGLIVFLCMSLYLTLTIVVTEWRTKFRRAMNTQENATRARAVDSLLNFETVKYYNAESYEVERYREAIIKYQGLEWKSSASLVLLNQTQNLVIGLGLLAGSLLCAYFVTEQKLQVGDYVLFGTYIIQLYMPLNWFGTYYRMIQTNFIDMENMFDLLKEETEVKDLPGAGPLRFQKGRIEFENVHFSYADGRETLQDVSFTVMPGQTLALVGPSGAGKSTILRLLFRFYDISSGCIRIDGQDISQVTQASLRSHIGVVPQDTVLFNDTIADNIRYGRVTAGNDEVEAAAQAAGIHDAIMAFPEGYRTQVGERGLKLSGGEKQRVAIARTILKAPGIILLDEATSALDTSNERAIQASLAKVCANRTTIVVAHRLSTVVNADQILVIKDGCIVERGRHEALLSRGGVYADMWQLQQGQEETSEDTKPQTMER

In the case of `C/C(=N\NC(=O)C1(C)CC1(Br)Br)c1ccc([N+](=O)[O-])cc1` (stereo not given), the percent of DMSO control GFP in [1] is 105% (inactive). For the same molecule, the GFP response vs DMSO in assay [2] is 99.3% (inactive); in assay [4], 85.5% (inactive). The percent response of DMSO control in assay [3] was 105% (inactive). The GFP response, % of DMSO in assay [5] is 104% (inactive). In assay [6], this molecule had a double positive events of 65.3%. Further, the vesicle binding response in [6] was 390% (inactive). For the same molecule, the inhibition in [7] is -0.45% (inactive); in assay [11], -5.83% (inactive); in assay [15], 1% (inactive). In assay [8], the superoxide response (% of plate) was 83.6% (inactive). Moreover, in assay [9], the aptamer binding inhibition is 6% (inactive). The response is -9.52% (inactive) in [10] and 26.1% (active) in assay [12]. In addition, the binding (% of control) in assay [13] is 98.5% (inactive). In assay [14], the efflux inhibition (fraction of control) was -0.17 (inactive). Further, the differentiation response in assay [16] was 13.9% (inactive).

Turning to `O=C(O)C1Cc2ccccc2CN1S(=O)(=O)c1ccccc1` (stereo not given), the percent of DMSO control GFP in assay [1] was 98.8% (inactive). Moreover, the GFP response vs DMSO in [2] is 104% (inactive); in assay [4] it was 118% (inactive). In [3], the percent response of DMSO control was 92.9% (inactive). Further, the GFP response, % of DMSO in [5] is 96.8% (inactive). Further, the double positive events in assay [6] worked out at 60.9%. Besides, the vesicle binding response in [6] was 186% (inactive). For the same molecule, the inhibition was -12.7% (inactive) in [7], 1.65% (inactive) in assay [11] and 9% (inactive) in assay [15]. Moreover, in assay [8], the superoxide response (% of plate) was 107% (inactive). In addition, in assay [9], the aptamer binding inhibition is 4% (inactive). Besides, the response was -23.4% (inactive) in assay [10] and 1.38% (inactive) in assay [12]. Moreover, in assay [13], the binding (% of control) was 104% (inactive). Further, in [14], the efflux inhibition (fraction of control) is -0.17 (inactive). The differentiation response in assay [16] is 2.4% (inactive).

Take `CC(C)(C)NCC(O)COc1cccc2c1C[C@H](O)[C@H](O)C2` (stereo not given in full): the percent of DMSO control GFP in assay [1] was 104% (inactive). Further, the GFP response vs DMSO in [2] was 108% (inactive); in assay [4], 88.1% (inactive). Moreover, the percent response of DMSO control in assay [3] is 98.9% (inactive). Further, the GFP response, % of DMSO in assay [5] is 98.1% (inactive). Also, the double positive events in assay [6] turned out to be 62.6%. In addition, the vesicle binding response in assay [6] is 1270% (inactive). Moreover, the inhibition is -16% (inactive) in assay [7], 55.4% (active) in assay [11] and 17% (inactive) in [15]. The superoxide response (% of plate) in assay [8] is 104% (inactive). The aptamer binding inhibition in [9] is 3% (inactive). In addition, the figures for the response in assay [10] and in assay [12] were 0.85% (inactive) and -3.23% (inactive), respectively. The binding (% of control) in assay [13] is 99.2% (inactive). For the same molecule, in assay [14], the efflux inhibition (fraction of control) was 0.05 (inactive). For the same molecule, the differentiation response in assay [16] was 14.9% (inactive).

Take `CCOC(=O)c1oc2cc(O)cc(C)c2c(=O)c1-c1cscn1`: the percent of DMSO control GFP in [1] is 100% (inactive). For the same molecule, the GFP response vs DMSO in [2] is 105% (inactive); in assay [4], 119% (inactive). In [3], the percent response of DMSO control is 91% (inactive). Further, the GFP response, % of DMSO in assay [5] was 102% (inactive). The same molecule returned a double positive events in assay [6] of 58.7%. Besides, the vesicle binding response in [6] was 182% (inactive). Besides, the results for the inhibition in [7], in assay [11] and in [15] were 3.67% (inactive), 24.6% (inactive) and 3% (inactive), respectively. The superoxide response (% of plate) in assay [8] is 101% (inactive). In [9], the aptamer binding inhibition was 4% (inactive). Further, the values for the response in [10] and in [12] were -3.97% (inactive) and -5.59% (inactive), respectively. Also, the binding (% of control) in [13] was 101% (inactive). Also, the efflux inhibition (fraction of control) in [14] was -0.06 (inactive). Besides, the differentiation response in assay [16] is 5.6% (inactive).

`O=C(NC(=S)Nc1nc(-c2ccccc2)cs1)c1ccco1`: the percent of DMSO control GFP in [1] was 90.9% (inactive). The GFP response vs DMSO in [2] is 132% (inactive); in assay [4] it was 85.3% (inactive). Also, the percent response of DMSO control in assay [3] is 102% (inactive). Further, in [5], the GFP response, % of DMSO was 87.3% (inactive). The molecule further displayed a double positive events in [6] of 55.7%. In addition, the vesicle binding response in [6] was 164% (inactive). In addition, the inhibition is 1.61% (inactive) in assay [7], 16.9% (inactive) in [11] and 7% (inactive) in [15]. Also, the superoxide response (% of plate) in [8] was 110% (inactive). For the same molecule, the aptamer binding inhibition in [9] was 3% (inactive). Also, the response in assay [10] was -23.9% (inactive); in assay [12], -1.38% (inactive). In assay [13], the binding (% of control) is 102% (inactive). In addition, the efflux inhibition (fraction of control) in [14] was 0.12 (inactive). For the same molecule, in [16], the differentiation response was 5.73% (inactive).
